MEKK2 mut-MEK5 = signal of MEK5 binding to mutant human MEKK2 PB1 domain; percent response, % at 10 µM; bead flow cytometry, Alexa488-MEK5 binding to MEKK2 mutant; actives 0.35% (n = 290,000); in the data active = percent response above about 24%, passing the limit was not always enough
MEKK2 WT-MEK5 = raises or lowers MEK5 binding to wildtype human MEKK2 PB1 domain | Q9Y2U5 | bead flow cytometry, Alexa488-MEK5 binding to MEKK2 WT; actives lie on both sides | binding response (% of control), % at 10 µM | actives 1.1% (n = 290,000) | AID 1531; in the data active = binding response below about 67% or above about 130%
TMEM16A inh = blocks the mouse calcium-activated chloride channel TMEM16A | AID 588511 | HEK293 TMEM16A/YFP iodide influx fluorescence, ionomycin | normalized B-score (activity score, 25-100; higher = stronger inhibition) at 10 µM | Q8BHY3 | actives 1.2% (n = 310,000);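 active = ratio plate-corrected score three or more library SD toward inhibition, starting fluorescence score within five deviations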;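 also: score derived from kinetic fluorescence span divided by baseline fluorescence per well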
NTR1 agonist = NTR1 (human) agonism. P30989. activation, % at 20 µM. NTR1-U2OS beta-arrestin-GFP spot imaging, agonist mode. actives 0.17% (n = 330,000);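 active = activation at or above 40% of the spot to cytoplasm intensity ratio, with at least 20 cells analyzed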;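 also: 0% = DMSO without peptide and 100% = 100 nM NTR1 peptide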
MEKK3 PB1 HTS = modulators (inhibitors or enhancers) of MEK5 binding to human MEKK3 PB1 domain; actives 1.4% (n = 290,000); binding response (% of control), % at 10 µM; bead-based flow cytometry, Alexa488-MEK5 binding to MEKK3; actives lie on both sides; 0 = blocked by unlabeled MEK5, 100 = vehicle; Q99759;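 active = binding response more than 3 SD above or below the average of its plate-row segment, actives on both sides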;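 also: Alexa488 bead fluorescence after subtracting the streptavidin-only scavenger bead signal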
TMEM16A act = mouse TMEM16A channel activation, primary screen; Q8BHY3; HEK293 TMEM16A/YFP-H148Q/I152L, iodide quench fluorescence; hits give low values; AID 623877; B-score at 10 µM; actives 0.3% (n = 340,000);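 active = fluorescence-ratio B-score plate-corrected deviation score at least 3 library SD below zero, with starting fluorescence score within 5 deviations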;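 also: channel opened by trigger with iodide after compound preincubation; score built on the fluorescence ratio of max minus min over baseline; more negative score means more quench and so TMEM16A activation or potentiation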
MEKK2wt confirm = raises or lowers MEK5 binding to wildtype human MEKK2, retest; bead flow cytometry, Alexa488-MEK5 binding to MEKK2 WT; actives lie on both sides; binding response (% of control), % at 10 µM; shares compounds with MEKK3 PB1 HTS; actives 2.4% (n = 5,900); in the data active = binding response below about 16% or above about 210%; inactive = in between
MEKK2mut confirm = signal of MEK5 binding to mutant human MEKK2, retest; percent response, % at 10 µM; AID 1893; actives 2% (n = 5,900); shares compounds with MEKK3 PB1 HTS; bead flow cytometry, Alexa488-MEK5 binding to MEKK2 mutant; in the data active = percent response mostly above about 71%, no sharp cut-off; inactive = mostly below about 38%;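 also: higher means compound restores mutant binding toward wildtype level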
MEKK3-MEK5 inh = MEKK3-MEK5 PB1 inhibition, single concentration confirmation; shares compounds with MEKK3 PB1 HTS; binding response (% of control), % at 10 µM; actives 1.8% (n = 5,900); bead flow cytometry, Alexa488-MEK5 binding to MEKK3; hits give low values;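 active = binding response below 72% of control, or above a set upper limit, though filed actives all read lower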;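 also: 100% = DMSO only wells and 0% = binding blocked by excess unlabeled MEK5; lower values mean stronger disruption of MEK5 binding to MEKK3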
The depositor's hits bear a star; i = inactive; x = no result shown; [ ] = remark or other dose. Most compounds without a hit are left out; they make up all but 3.4% or so of the library.

SMILES	MEKK2 mut-MEK5	MEKK2 WT-MEK5	TMEM16A inh	NTR1 agonist	MEKK3 PB1 HTS	TMEM16A act	MEKK2wt confirm	MEKK2mut confirm	MEKK3-MEK5 inh
CCc1ccc(N2CN(Cc3ccco3)CNC2=S)cc1	-1	97	i	1	96	i	x	x	x
Cc1nc2c3cc(F)ccc3n(Cc3ccccc3)c2s1	-1	111	i	1	155*	i	104	7	105
Cn1nc(C(=O)N2CCN(c3ccc(F)cc3)CC2)c2c1-c1ccccc1S(=O)(=O)C2	4	105	i	0	104	i	x	x	x
CCCCOc1ccc(Br)cc1/C(C)=N/NC1=NCCN1	35*	162*	i	2	113	i	144	31	105
CCN(C(=O)CN1CCN(c2ccccc2O)CC1)c1c(N)n(Cc2ccccc2)c(=O)[nH]c1=O	6	105	i	1	102	i	x	x	x
CC(=O)c1cccc(NC(=O)COC(=O)c2ccc3c(c2)OCO3)c1	x	x	x	1	x	i	x	x	x
COc1ccc(C2CC(=O)Oc3c(C(CCN4CCCC(C)C4)c4ccc(N(C)C)cc4)c(OC)cc(OC)c32)cc1 (centres undefined)	17	152*	i	2	105	i	140	22	103
CSc1nnc(-c2nnc(SC)n2-c2ccccc2)n1-c1ccccc1	-33	35*[inhibitor]	i	4	22*[inhibitor]	i	96	0	101
COc1ccc(OC)c(S(=O)(=O)Nc2ccc(O)c(Sc3ncn[nH]3)c2)c1	-1	93	i	0	94	i	x	x	x
S=c1[nH]nc(-c2ccc(Cl)cc2)n1CCCN1CCOCC1	431*	119	i	0	118	i	100	-6	103
COc1ccccc1C(CCNCc1ccc(N(C)C)cc1)c1ccc(OC(C)C)cc1 (centres undefined)	61*	229*	i	39	117	i	160	30	107
C/C(=N\NC1=NCCN1)c1ccc(N)c([N+](=O)[O-])c1	-31	59	i	0	46*[inhibitor]	i	108	5	105
O=C(Nc1ccc(S(=O)(=O)Nc2ccccc2)cc1)c1ccc(CN2CCOCC2)cc1	-3	99	i	4	91	i	x	x	x
CCOc1ccc(-n2cc(C(=O)Nc3cccc(Cl)c3)c3cc(OC)c(OC)cc3c2=O)cc1	-18	3.0*[inhibitor]	i	1	2.0*[inhibitor]	i	97	-4	101
CCOC(=O)c1ccc(N2CN(CC)CNC2=S)cc1	1	107	i	0	130*	i	105	1	103
Cc1ccc(CN2CCSc3ccc(C(=O)NCCCN4CCOCC4)cc32)cc1	9	125	i	2	107	i	x	x	x
COc1ccc(/C=C/C(=O)N2CCN(S(=O)(=O)c3ccccc3Br)CC2)cc1OC	x	x	x	3	x	i	x	x	x
CN1CCc2c(sc3nc(SCC(N)=O)n(-c4ccc(Cl)cc4)c(=O)c23)C1	2	98	i	-2	94	i	x	x	x
CCN1CCN(C(=S)Nc2cccc(Cl)c2)CC1	-7	99	i	-1	100	i	x	x	x
COC(=O)/C=C/c1sc2nc(C)cc(C)c2c1N=CN(C)C	-9	88	x	2	88	i	x	x	x
COc1cc2c(cc1NC(=O)COC(=O)C(CCSC)NC(=O)c1ccccc1Cl)oc1ccccc12 (centres undefined)	-2	96	i	2	94	i	x	x	x
CN(CCO)C(=O)C1CCN(c2ncc(C(F)(F)F)cc2Cl)CC1	0	103	i	0	101	i	x	x	x
O=C(Nc1cccc(Cl)c1)C1COc2ccccc2O1 (centres undefined)	7	105	i	0	106	i	x	x	x
CNC(=O)CCc1[nH]c2ccccc2c1Sc1ccccc1	1	105	i	0	160*	i	100	-2	101
Cc1ccc(C)n1-c1ccc(C(=O)NN)s1	-3	98	i	1	96	i	x	x	x
SMILES	MEKK2 mut-MEK5	MEKK2 WT-MEK5	TMEM16A inh	NTR1 agonist	MEKK3 PB1 HTS	TMEM16A act	MEKK2wt confirm	MEKK2mut confirm	MEKK3-MEK5 inh
COC(=O)c1ccc(N2C(=O)Nc3ccccc3N2O)cc1	-31	53	i	-1	50*[inhibitor]	i	99	-3	103
O=C(Nc1ccc2nc(-c3cccs3)c(-c3cccs3)nc2c1)NC1CC1	-18	20*[inhibitor]	i	15	68*[inhibitor]	i	54	-20	95
COc1ccccc1-c1nc(C#N)c(N2CCCCCC2)o1	0	93	i	4	101	i	x	x	x
CCOC(=O)c1ccc(NC(=O)CN2C(=O)CSC2=O)cc1	-1	95	i	-1	100	i	x	x	x
CCOc1cccc(C(=O)N(Cc2cccc(F)c2)C2CCS(=O)(=O)C2)c1 (centres undefined)	2	104	i	0	102	i	x	x	x
N#CC1=C(S)N(c2ccccc2)C(c2ccc(-c3cccc(Cl)c3)o2)NC1=O (centres undefined)	0	101	i	2	130*	i	95	-7	100
Cc1cccc(OCCCC(=O)NCCc2ccccc2)c1	0	108	i	-1	137*	i	105	4	104
O=C(O)/C=C/c1ccc(S(=O)(=O)Nc2ccccc2C(=O)Nc2ccc(F)cc2)cc1	-4	101	i	1	100	i	x	x	x
Cc1ccc(OCCCC(=O)Nc2cc(Cl)ccc2-n2cncn2)cc1	x	x	i	1	x	i	x	x	x
Cc1ccc(S(=O)(=O)Oc2ccc3ccc(O)cc3c2)cc1	4	98	i	0	104	i	x	x	x
O=C(N/C=C/n1cnc2cc(C(F)(F)F)ccc21)c1ccccc1	-3	99	i	0	99	i	x	x	x
CCOC(=O)c1c(C)oc2cc(Cl)c(O)c(CN(C)C)c12	27	131	i	2	128*	i	108	11	106
O=S(=O)(Nc1cccc(S(=O)(=O)N2CCCC2)c1)c1ccc(Cl)cc1	x	x	x	2	x	i	x	x	x
